Experimental data: the supplement of paper PMC4466140

Target: AgAbp1
Assay: SPOT peptide array binding signal intensity (averaged, normalized) (arbitrary units (background-subtracted, floor 0; scale differs between SH3 domains)); higher = stronger binding of the SH3 domain to the peptide
How it was run: (§1)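 GST-fused SH3 domains, from four yeast species, were produced in E. coli BL21(DE3) and captured on glutathione Sepharose. Membranes of cellulose carrying synthetic 15-mer peptides, in which cysteines had been replaced by serines, were exposed to each domain at 10 μg/ml overnight at 4°C in TBS-based blocking buffer. After anti-GST antibody, an HRP anti-mouse secondary and luminol, spots were imaged and quantified using Genespotter. Binding signal is normalized and background-subtracted spot intensity, averaged over replicates, in arbitrary units that differ between domains.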

Row | Binder | SPOT peptide array binding signal intensity
1 | NPLPKEPRLPKRKVA | 16

Target: AgBbc1
Assay: as above
How it was run: as §1

Row | Binder | SPOT peptide array binding signal intensity
2 | NPLPKEPRLPKRKVA | 254

Target: AgBem1-D1
Assay: as above
How it was run: as §1

Row | Binder | SPOT peptide array binding signal intensity
3 | NPLPKEPRLPKRKVA | 66.5

Target: AgBzz1-D1
Assay: as above
How it was run: as §1

Row | Binder | SPOT peptide array binding signal intensity
4 | NPLPKEPRLPKRKVA | 48

Target: AgBzz1-D2
Assay: as above
How it was run: as §1

Row | Binder | SPOT peptide array binding signal intensity
5 | NPLPKEPRLPKRKVA | 78.5

Target: AgCyk3
Assay: as above
How it was run: as §1

Row | Binder | SPOT peptide array binding signal intensity
6 | NPLPKEPRLPKRKVA | 1

Target: AgFus1
Assay: as above
How it was run: as §1

Row | Binder | SPOT peptide array binding signal intensity
7 | NPLPKEPRLPKRKVA | 20

Target: AgHof1
Assay: as above
How it was run: as §1

Row | Binder | SPOT peptide array binding signal intensity
8 | NPLPKEPRLPKRKVA | 28

Target: AgHse1
Assay: as above
How it was run: as §1

Row | Binder | SPOT peptide array binding signal intensity
9 | NPLPKEPRLPKRKVA | 134

Target: AgLsb1
Assay: as above
How it was run: as §1

Row | Binder | SPOT peptide array binding signal intensity
10 | NPLPKEPRLPKRKVA | 3.25

Target: AgLsb4
Assay: as above
How it was run: as §1

Row | Binder | SPOT peptide array binding signal intensity
11 | NPLPKEPRLPKRKVA | 2040

Target: AgMyo5
Assay: as above
How it was run: as §1

Row | Binder | SPOT peptide array binding signal intensity
12 | NPLPKEPRLPKRKVA | ≤ 0

Target: AgNbp2
Assay: as above
How it was run: as §1

Row | Binder | SPOT peptide array binding signal intensity
13 | NPLPKEPRLPKRKVA | 25

Target: AgRvs167
Assay: as above
How it was run: as §1

Row | Binder | SPOT peptide array binding signal intensity
14 | NPLPKEPRLPKRKVA | 23

Target: AgSho1
Assay: as above
How it was run: as §1

Row | Binder | SPOT peptide array binding signal intensity
15 | NPLPKEPRLPKRKVA | 37

Target: AgSla1-D1-D2
Assay: as above
How it was run: as §1

Row | Binder | SPOT peptide array binding signal intensity
16 | NPLPKEPRLPKRKVA | 28

Target: AgSla1-D3
Assay: as above
How it was run: as §1

Row | Binder | SPOT peptide array binding signal intensity
17 | NPLPKEPRLPKRKVA | 9

Target: CaAbp1-D1
Assay: as above
How it was run: as §1

Row | Binder | SPOT peptide array binding signal intensity
18 | NPLPKEPRLPKRKVA | 655

Target: CaAbp1-D2
Assay: as above
How it was run: as §1

Row | Binder | SPOT peptide array binding signal intensity
19 | NPLPKEPRLPKRKVA | 376

Target: CaBbc1
Assay: as above
How it was run: as §1

Row | Binder | SPOT peptide array binding signal intensity
20 | NPLPKEPRLPKRKVA | 1010

Target: CaBem1-D1
Assay: as above
How it was run: as §1

Row | Binder | SPOT peptide array binding signal intensity
21 | NPLPKEPRLPKRKVA | 30

Target: CaBzz1-D1
Assay: as above
How it was run: as §1

Row | Binder | SPOT peptide array binding signal intensity
22 | NPLPKEPRLPKRKVA | 122

Target: CaBzz1-D2
Assay: as above
How it was run: as §1

Row | Binder | SPOT peptide array binding signal intensity
23 | NPLPKEPRLPKRKVA | 95.5

Target: CaCyk3
Assay: as above
How it was run: as §1

Row | Binder | SPOT peptide array binding signal intensity
24 | NPLPKEPRLPKRKVA | 6.5

Target: CaFus1
Assay: as above
How it was run: as §1

Row | Binder | SPOT peptide array binding signal intensity
25 | NPLPKEPRLPKRKVA | 190

Target: CaHof1
Assay: as above
How it was run: as §1

Row | Binder | SPOT peptide array binding signal intensity
26 | NPLPKEPRLPKRKVA | 2

Target: CaHse1
Assay: as above
How it was run: as §1

Row | Binder | SPOT peptide array binding signal intensity
27 | NPLPKEPRLPKRKVA | 10.8

Target: CaLsb1
Assay: as above
How it was run: as §1

Row | Binder | SPOT peptide array binding signal intensity
28 | NPLPKEPRLPKRKVA | 4

Target: CaLsb4
Assay: as above
How it was run: as §1

Row | Binder | SPOT peptide array binding signal intensity
29 | NPLPKEPRLPKRKVA | 3890

Target: CaMyo5
Assay: as above
How it was run: as §1

Row | Binder | SPOT peptide array binding signal intensity
30 | NPLPKEPRLPKRKVA | 4

Target: CaNbp2
Assay: as above
How it was run: as §1

Row | Binder | SPOT peptide array binding signal intensity
31 | NPLPKEPRLPKRKVA | 112

Target: CaRvs167
Assay: as above
How it was run: as §1

Row | Binder | SPOT peptide array binding signal intensity
32 | NPLPKEPRLPKRKVA | 303

Target: CaRvs167-3
Assay: as above
How it was run: as §1

Row | Binder | SPOT peptide array binding signal intensity
33 | NPLPKEPRLPKRKVA | 4.5

Target: CaSho1
Assay: as above
How it was run: as §1

Row | Binder | SPOT peptide array binding signal intensity
34 | NPLPKEPRLPKRKVA | 60

Target: CaSla1-D1-D2
Assay: as above
How it was run: as §1

Row | Binder | SPOT peptide array binding signal intensity
35 | NPLPKEPRLPKRKVA | 1220

Target: CaSla1-D3
Assay: as above
How it was run: as §1

Row | Binder | SPOT peptide array binding signal intensity
36 | NPLPKEPRLPKRKVA | 6

Target: ScAbp1
Assay: as above
How it was run: as §1

Row | Binder | SPOT peptide array binding signal intensity
37 | NPLPKEPRLPKRKVA | 147

Target: ScBbc1
Assay: as above
How it was run: as §1

Row | Binder | SPOT peptide array binding signal intensity
38 | NPLPKEPRLPKRKVA | 168

Target: ScBem1-D1
Assay: as above
How it was run: as §1

Row | Binder | SPOT peptide array binding signal intensity
39 | NPLPKEPRLPKRKVA | 12.5

Target: ScBzz1-D1
Assay: as above
How it was run: as §1

Row | Binder | SPOT peptide array binding signal intensity
40 | NPLPKEPRLPKRKVA | 81

Target: ScBzz1-D2
Assay: as above
How it was run: as §1

Row | Binder | SPOT peptide array binding signal intensity
41 | NPLPKEPRLPKRKVA | 56.5

Target: ScCyk3
Assay: as above
How it was run: as §1

Row | Binder | SPOT peptide array binding signal intensity
42 | NPLPKEPRLPKRKVA | 3

Target: ScFus1
Assay: as above
How it was run: as §1

Row | Binder | SPOT peptide array binding signal intensity
43 | NPLPKEPRLPKRKVA | 42

Target: ScHof1
Assay: as above
How it was run: as §1

Row | Binder | SPOT peptide array binding signal intensity
44 | NPLPKEPRLPKRKVA | 1.25

Target: ScHse1
Assay: as above
How it was run: as §1

Row | Binder | SPOT peptide array binding signal intensity
45 | NPLPKEPRLPKRKVA | 337

Target: ScLsb1
Assay: as above
How it was run: as §1

Row | Binder | SPOT peptide array binding signal intensity
46 | NPLPKEPRLPKRKVA | 29.5

Target: ScLsb2
Assay: as above
How it was run: as §1

Row | Binder | SPOT peptide array binding signal intensity
47 | NPLPKEPRLPKRKVA | ≤ 0

Target: ScLsb3
Assay: as above
How it was run: as §1

Row | Binder | SPOT peptide array binding signal intensity
48 | NPLPKEPRLPKRKVA | 3820

Target: ScLsb4
Assay: as above
How it was run: as §1

Row | Binder | SPOT peptide array binding signal intensity
49 | NPLPKEPRLPKRKVA | 1350

Target: ScMyo3
Assay: as above
How it was run: as §1

Row | Binder | SPOT peptide array binding signal intensity
50 | NPLPKEPRLPKRKVA | ≤ 0

Target: ScMyo5
Assay: as above
How it was run: as §1

Row | Binder | SPOT peptide array binding signal intensity
51 | NPLPKEPRLPKRKVA | ≤ 0

Target: ScNbp2
Assay: as above
How it was run: as §1

Row | Binder | SPOT peptide array binding signal intensity
52 | NPLPKEPRLPKRKVA | 41

Target: ScPex13
Assay: as above
How it was run: as §1

Row | Binder | SPOT peptide array binding signal intensity
53 | NPLPKEPRLPKRKVA | 58.2

Target: ScRvs167
Assay: as above
How it was run: as §1

Row | Binder | SPOT peptide array binding signal intensity
54 | NPLPKEPRLPKRKVA | 1460

Target: ScSho1
Assay: as above
How it was run: as §1

Row | Binder | SPOT peptide array binding signal intensity
55 | NPLPKEPRLPKRKVA | 286

Target: ScSla1-D1-D2
Assay: as above
How it was run: as §1

Row | Binder | SPOT peptide array binding signal intensity
56 | NPLPKEPRLPKRKVA | 546

Target: ScSla1-D3
Assay: as above
How it was run: as §1

Row | Binder | SPOT peptide array binding signal intensity
57 | NPLPKEPRLPKRKVA | 4.5

Target: SpAbp1-D1
Assay: as above
How it was run: as §1

Row | Binder | SPOT peptide array binding signal intensity
58 | NPLPKEPRLPKRKVA | 86

Target: SpBbc1
Assay: as above
How it was run: as §1

Row | Binder | SPOT peptide array binding signal intensity
59 | NPLPKEPRLPKRKVA | 4.25

Target: SpBzz1-D1
Assay: as above
How it was run: as §1

Row | Binder | SPOT peptide array binding signal intensity
60 | NPLPKEPRLPKRKVA | 356

Target: SpBzz1-D2
Assay: as above
How it was run: as §1

Row | Binder | SPOT peptide array binding signal intensity
61 | NPLPKEPRLPKRKVA | 2.5

Target: SpCyk3
Assay: as above
How it was run: as §1

Row | Binder | SPOT peptide array binding signal intensity
62 | NPLPKEPRLPKRKVA | ≤ 0

Target: SpHof1
Assay: as above
How it was run: as §1

Row | Binder | SPOT peptide array binding signal intensity
63 | NPLPKEPRLPKRKVA | 120

Target: SpHof1-2
Assay: as above
How it was run: as §1

Row | Binder | SPOT peptide array binding signal intensity
64 | NPLPKEPRLPKRKVA | 262

Target: SpHof1-3
Assay: as above
How it was run: as §1

Row | Binder | SPOT peptide array binding signal intensity
65 | NPLPKEPRLPKRKVA | 464

Target: SpHse1
Assay: as above
How it was run: as §1

Row | Binder | SPOT peptide array binding signal intensity
66 | NPLPKEPRLPKRKVA | 198

Target: SpLsb1
Assay: as above
How it was run: as §1

Row | Binder | SPOT peptide array binding signal intensity
67 | NPLPKEPRLPKRKVA | 16

Target: SpLsb4
Assay: as above
How it was run: as §1

Row | Binder | SPOT peptide array binding signal intensity
68 | NPLPKEPRLPKRKVA | 7280

Target: SpMyo1
Assay: as above
How it was run: as §1

Row | Binder | SPOT peptide array binding signal intensity
69 | NPLPKEPRLPKRKVA | ≤ 0

Target: SpNbp2
Assay: as above
How it was run: as §1

Row | Binder | SPOT peptide array binding signal intensity
70 | NPLPKEPRLPKRKVA | 27

Target: SpPex13
Assay: as above
How it was run: as §1

Row | Binder | SPOT peptide array binding signal intensity
71 | NPLPKEPRLPKRKVA | 15

Target: SpRvs167
Assay: as above
How it was run: as §1

Row | Binder | SPOT peptide array binding signal intensity
72 | NPLPKEPRLPKRKVA | 1700

Target: SpSla1-D1-D2
Assay: as above
How it was run: as §1

Row | Binder | SPOT peptide array binding signal intensity
73 | NPLPKEPRLPKRKVA | ≤ 0

Target: SpSla1-D3
Assay: as above
How it was run: as §1

Row | Binder | SPOT peptide array binding signal intensity
74 | NPLPKEPRLPKRKVA | 15
